This note sets out measurements from PubChem BioAssay.

Test [1] in a line: optical density shifts of acrAB sulA E. coli – strain DRC41, OD650, 48 h, E. coli filamentation inducer project, primary screen (AID 1152).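 Further: E. coli MC1000 strain DRC41 lacking acrAB efflux pump and sulA.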 The note with it: higher = more signal, called active from +8 up or from −8 down.
The nature of test [2]: probe aLefty1 binding on compound microarray – biochemical, small-molecule microarray, 635/667 nm fluorescence, primary screen (AID 1153).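 Further: score merges spot fluorescence with signal-to-noise ratio from the scanned slide images.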 Conditions: higher = more signal.
Test [3] can be described thus: plasmodial surface anion channel blockers, osmotic lysis – cell-based, P. falciparum Indochina, OD700, 1 h, primary screen (AID 1154). Conditions: P. falciparum Indochina infected RBC osmotic lysis, higher = more signal, called active from +8 up or from −8 down.
Test [4] can be described thus: plasmodial surface anion channel blockers, osmotic lysis – cell-based, P. falciparum Indochina, OD700, 2 h, primary screen (AID 1155).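 Further: lysis reports solute entry through the parasite surface anion channel PSAC.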 Conditions: P. falciparum Indochina infected erythrocytes, higher = more signal, called active from +8 up or from −8 down.
Test [5] in a line: changes in parasitized red cell lysis, either direction – P. falciparum Indochina, OD700, 3 h, PSAC antagonist project, primary screen (AID 1156). Conditions: P. falciparum-infected erythrocytes, osmotic lysis, higher = more signal, called active from +8 up or from −8 down.
Test [6] can be described thus: plasmodial surface anion channel blockers, osmotic lysis – cell-based, P. falciparum Indochina, OD700, 18 h, primary screen (AID 1157). Conditions: P. falciparum Indochina infected erythrocytes, osmotic lysis OD700, 18 h; higher = more signal, called active from +8 up or from −8 down.
The nature of test [7]: S6 kinase pathway phospho-S6 level changes – cell-based, A549, cytoblot, luminescence, serum-stimulated, primary screen (AID 1158).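 Further: serum-stimulated A549 lung adenocarcinoma cells; signal is phosphorylated S6 detected by cytoblot immunostaining with HRP secondary.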 Conditions: 5 h, higher = more signal.
Test [8] addresses NADPH oxidase 2 (Homo sapiens) (UniProt P04839). In words: compounds shifting NOX2 Amplex Red fluorescence – cell-based, HEK293-NOX2, PMA-stimulated, NOX inhibitor project, primary screen (AID 1159). Further: test concentration not given here. Conditions: 45 min, higher = more signal, called active from +8 up or from −8 down.
Test [9] addresses NADPH oxidase 4 (Homo sapiens) (UniProt Q9NPH5). Description: compounds shifting NOX4 Amplex Red fluorescence – cell-based, HEK293-NOX4, tetracycline-induced, NOX inhibitor project, primary screen (AID 1160). The note with it: HEK293-NOX4, Amplex Red H2O2 fluorescence, 45 min; higher = more signal, called active from +8 up or from −8 down.
Test [10] has as its target NADPH oxidase 5 (Homo sapiens) (UniProt Q96PH1). In words: compounds shifting NOX5 Amplex Red fluorescence – cell-based, HEK293-NOX5, NOX inhibitor project, primary screen (AID 1161). Conditions: HEK293-NOX5, ionomycin, 45 min, higher = more signal.

Active and inactive are the calls of the source.

NADPH oxidase 5 (Homo sapiens), sequence (Q96PH1 whole entry, looked up): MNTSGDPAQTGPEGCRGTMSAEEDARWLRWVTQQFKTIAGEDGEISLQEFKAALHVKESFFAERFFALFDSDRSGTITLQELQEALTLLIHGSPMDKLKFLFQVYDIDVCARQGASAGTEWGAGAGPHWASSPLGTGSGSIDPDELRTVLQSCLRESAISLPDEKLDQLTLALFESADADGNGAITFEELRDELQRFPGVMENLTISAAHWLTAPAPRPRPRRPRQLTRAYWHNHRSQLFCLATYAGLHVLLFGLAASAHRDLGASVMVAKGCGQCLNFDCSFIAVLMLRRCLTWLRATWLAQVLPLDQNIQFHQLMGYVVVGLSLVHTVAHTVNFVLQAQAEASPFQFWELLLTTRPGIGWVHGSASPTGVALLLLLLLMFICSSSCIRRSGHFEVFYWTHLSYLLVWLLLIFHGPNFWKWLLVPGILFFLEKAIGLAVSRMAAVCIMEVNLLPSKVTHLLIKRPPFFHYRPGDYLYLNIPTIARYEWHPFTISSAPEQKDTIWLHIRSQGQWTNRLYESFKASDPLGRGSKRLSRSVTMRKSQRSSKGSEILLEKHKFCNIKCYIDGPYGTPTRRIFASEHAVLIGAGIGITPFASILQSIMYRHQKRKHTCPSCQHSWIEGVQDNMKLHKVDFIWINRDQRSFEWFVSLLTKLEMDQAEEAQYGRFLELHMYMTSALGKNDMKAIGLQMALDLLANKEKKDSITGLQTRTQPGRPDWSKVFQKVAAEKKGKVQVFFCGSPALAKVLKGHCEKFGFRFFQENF
NADPH oxidase 2 (Homo sapiens), sequence (P04839 whole entry, looked up): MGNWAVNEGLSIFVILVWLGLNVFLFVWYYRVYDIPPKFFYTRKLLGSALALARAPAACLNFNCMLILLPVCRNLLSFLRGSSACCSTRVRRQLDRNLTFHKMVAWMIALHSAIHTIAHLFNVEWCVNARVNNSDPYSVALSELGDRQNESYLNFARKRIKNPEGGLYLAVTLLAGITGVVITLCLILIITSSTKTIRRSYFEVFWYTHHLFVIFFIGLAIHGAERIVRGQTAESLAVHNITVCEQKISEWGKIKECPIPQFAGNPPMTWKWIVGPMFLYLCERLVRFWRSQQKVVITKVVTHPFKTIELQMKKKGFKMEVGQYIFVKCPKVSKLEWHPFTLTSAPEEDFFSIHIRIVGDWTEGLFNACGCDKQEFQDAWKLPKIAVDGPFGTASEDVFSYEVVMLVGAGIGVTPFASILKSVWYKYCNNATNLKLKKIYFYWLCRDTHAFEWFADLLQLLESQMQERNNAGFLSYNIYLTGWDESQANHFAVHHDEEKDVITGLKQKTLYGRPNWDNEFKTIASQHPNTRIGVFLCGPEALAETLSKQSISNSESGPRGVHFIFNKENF
NADPH oxidase 4 (Homo sapiens), sequence (Q9NPH5 whole entry, looked up): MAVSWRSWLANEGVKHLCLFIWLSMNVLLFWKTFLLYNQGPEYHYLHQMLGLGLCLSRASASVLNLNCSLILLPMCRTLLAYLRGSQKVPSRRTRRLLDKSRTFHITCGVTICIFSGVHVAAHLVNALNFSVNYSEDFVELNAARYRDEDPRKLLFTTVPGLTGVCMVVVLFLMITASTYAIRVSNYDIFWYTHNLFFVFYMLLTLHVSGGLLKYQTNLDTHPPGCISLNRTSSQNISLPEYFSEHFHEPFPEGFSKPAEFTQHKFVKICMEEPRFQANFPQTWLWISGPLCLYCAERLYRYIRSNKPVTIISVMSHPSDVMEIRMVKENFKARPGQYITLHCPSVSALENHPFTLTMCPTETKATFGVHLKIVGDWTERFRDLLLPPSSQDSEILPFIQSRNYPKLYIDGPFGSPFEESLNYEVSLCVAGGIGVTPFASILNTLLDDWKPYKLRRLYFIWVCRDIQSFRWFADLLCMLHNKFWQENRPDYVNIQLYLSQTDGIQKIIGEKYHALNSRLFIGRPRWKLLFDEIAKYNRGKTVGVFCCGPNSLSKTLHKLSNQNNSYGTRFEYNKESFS

Regarding `COC(=O)[C@@]1(Cc2ccc(F)cc2)[C@@H]2[C@@H](CC(=O)[C@H]2CC(=O)C(=O)N(C)C)CN1C(=O)c1ccccc1`, the z-score in test [1] is -1.78 (inactive); in test [3], 2.32 (inactive); in test [4] it was 0.723 (inactive); in test [5] it was 0.806 (inactive); in [6], 0.961 (inactive); in test [7], -0.761. The z-score in test [8] was 0.366 (inactive); in [9] it was -0.21 (inactive); in test [10], 0.256. The same compound gave a composite z-score in test [2] of 0.334.

For `COc1ccc(C(=O)Nc2ccc(CN3C(=O)[C@@]4(O[C@@H](CC(=O)N5CCC[C@H]5CO)[C@H]([Si](C)(C)c5ccc(OC)cc5)[C@H]4C)c4ccccc43)cc2)cc1`, the z-score was 0.482 (inactive) in [1]; 5.52 (inactive) in [3]; 1.06 (inactive) in [4]; 0.146 (inactive) in test [5]; 0.77 (inactive) in test [6]; 0.363 in test [7]. Besides, the values for the z-score in [8], in [9] and in test [10] were 1.21 (inactive), 1.23 (inactive) and 4.5, respectively. For the same compound, the composite z-score in [2] worked out at 0.138.

In the case of `O=C1O[C@H](c2ccccc2)[C@H](c2ccccc2)N2[C@H]1[C@@H](C(=O)N1CCN(c3ncccn3)CC1)[C@]1(C(=O)Nc3ccc(C#CC4=CCCCC4)cc31)[C@H]2c1ccc(O)cc1`, the z-score is 0.635 (inactive) in test [1]; 0.706 (inactive) in test [3]; 0.574 (inactive) in test [4]; -0.313 (inactive) in test [5]; 1.01 (inactive) in test [6]; 0.538 in test [7]. Moreover, the z-score is 0.852 (inactive) in [8], 0.537 (inactive) in test [9] and 0.837 in test [10]. In test [2], this compound had a composite z-score of 0.396.

Turning to `COCCOC(=O)N1C(=O)[C@@]2(c3cc(C#CC4=CCCCC4)ccc31)[C@H](C(N)=O)[C@H]1C(=O)O[C@H](c3ccccc3)[C@H](c3ccccc3)N1[C@@H]2c1ccc(OCCO)cc1`, the z-score in test [1] was 0.102 (inactive); in [3], 6.77 (inactive); in test [4], 3.03 (inactive); in [5], 2.5 (inactive); in test [6] it was 1.96 (inactive); in [7] it was 0.375. Also, the figures for the z-score in [8], in [9] and in [10] were 1.54 (inactive), 1.41 (inactive) and 1.96, respectively. For the same compound, the composite z-score in test [2] was -0.273.

Take `COc1cc2c(cc1OC)CN(C(=O)[C@H]1[C@@H]3C(=O)O[C@@H](c4ccccc4)[C@@H](c4ccccc4)N3[C@@H](c3ccc(O)cc3)[C@]13C(=O)Nc1ccc(C#CCNC(N)=O)cc13)CC2`: the z-score in test [1] is 0.595 (inactive); in test [3] it was 0.342 (inactive); in test [4] it was 0.137 (inactive); in [5], -0.518 (inactive); in [6] it was 0.335 (inactive); in [7], 0.152. Besides, the z-score in [8] was 0.47 (inactive); in test [9], 0.732 (inactive); in [10] it was 0.56. The compound also came in with a composite z-score in test [2] of 0.075.

`CC(C)(C)OC(=O)CC[C@@]12N=C(c3ccc(OCCCO)cc3)O[C@@H]1c1ccccc1N(CCS(=O)(=O)c1ccccc1)C2=O`: the z-score in [1] was 0.864 (inactive); in [3] it was 30.9 (active); in test [4], 27.6 (active); in test [5], 3.49 (inactive); in test [6] it was 8.22 (active); in [7], 1.84. The z-score in test [8] was -0.619 (inactive); in test [9], 0.801 (inactive); in test [10], -2.14. The compound also registered a composite z-score in [2] of 0.334.

As for `C=C(CCCC)C(=O)CC[C@H](OC(=O)c1cccnc1)c1ccccc1OCCO`, the z-score was 0.853 (inactive) in test [1]; 16 (active) in [3]; 1.6 (inactive) in test [4]; 0.232 (inactive) in test [5]; -0.674 (inactive) in test [6]; 1.28 in test [7]. The z-score in test [8] is -1.2 (inactive); in test [9] it was -0.324 (inactive); in test [10] it was -2.33. This compound also yielded a composite z-score in [2] of -0.012.

`CCCCC(=C=CC[C@@H](O)c1ccccc1OCCO)CCO`: the z-score in test [1] is 0.086 (inactive); in test [3], 9.77 (active); in [4] it was 0.899 (inactive); in [5], 0.631 (inactive); in [6] it was 0.576 (inactive); in test [7], 0.289. The z-score in test [8] is -0.0172 (inactive); in test [9] it was -0.742 (inactive); in [10], -1.71. For the same compound, the composite z-score in test [2] was determined as 0.0752.
